Measured values published in PubChem BioAssay AID652016 (National Center for Advancing Translational Sciences (NCATS), 2013).
Records with an inconclusive call do not appear. Activity calls are given as the source filed them. Calls follow the shape of the dose curve; as a rule, active = well fitted inhibition curve with a large enough effect; inconclusive = small, poorly fitted or top-dose-only effect; inactive = flat fitted curve, though single readings scatter.

Target: Luciferin 4-monooxygenase (Photinus pyralis) (UniProt P08659)
Test: qHTS Assay for Inhibitors of Firefly Luciferase from the GSK Published Protein Kinase Inhibitor Set
Details: purified firefly luciferase, luminescence inhibition; series mostly up to 57.5 µM; activity change, negative = inhibition: at the top concentration
Text: FLuc (firefly luciferase) is the prototypical bioluminescent reporter gene from Photinus pyralis.[1] The enzyme catalyzes the oxidation luciferin via luciferin-AMP to produce light. FLuc is used in cell-based reporter gene-based assays for screening small molecule chemical libraries. However, small molecule luciferase inhibitors present in most large chemical libraries are often enriched in the output of high throughput screens using this reporter sometimes complicating interpretation and candidate selection.
RLuc is a bioluminescent reporter gene luciferase from Renilla reniformis, also known as the sea pansy. RLuc uses the luciferin substrate coelenterazine. RLuc is often used in combination with the nonhomologous luciferase FLuc (firefly luciferease) as a trasfection or pathway normalization control. Recently, non-homologous reporters have been described for high throughput screening 'coincidence' reporter gene strategies.
1. Fan F, Wood KV (2007) Bioluminescent assays for high-throughput screening. Assay Drug Dev Technol 5: 127-136.
2. Thorne N, Inglese J, Auld DS (2010) Illuminating insights into firefly luciferase and other bioluminescent reporters used in chemical biology. Chem Biol 17: 646-657.
3. […] Chem Biol 19: 1060-1072.
4. Michelini E, Cevenini L, Mezzanotte L, Coppa A, Roda A (2010) Cell-based assays: fuelling drug discovery. Anal Bioanal Chem 398: 227-238.
5. Cheng KC, Inglese J (2012) A coincidence reporter-gene system for high-throughput screening. Nat Methods 9: 937.
Biochemical firefly luciferase enzyme assay
NCGC Assay Protocol Summary:
Reagents: 50mM Tris acetate, pH 7.5; 10mM Mg acetate; 10uM D-luciferin (Sigma #L9504); 10uM ATP; 0.01% Tween-20; 0.05% BSA; 10nM P. pyralis luciferase (Sigma #L9506)
Control compounds used were two known firefly luciferase inhibitors (compounds (2) and (5) in Auld et al., 2010), and DMSO.
Three microliters containing firefly luciferase substrates in buffer (final concentrations: 50mM Tris acetate, pH 7.5, 10mM Mg acetate, 0.01% Tween-20, 0.05% BSA, 10uM D-luciferin, and 10uM ATP) are dispensed into each well of a Greiner white, solid-bottom 1536-well format plate using a flying reagent dispenser (FRD). These assay plates were then treated with 23nL of compound or DMSO using a Kalypsys pin tool, which allows for delivery of a 7-point interplate titration of each compound to the assay plates (quantitative HTS), with final compound concentrations ranging from approximately 60uM to 300pM. One microliter of firefly luciferase in 50mM Tris-acetate buffer was then delivered by FRD to each well for a final enzyme concentration of 10nM. Luciferase activity was then measured using an Envision plate reader (PerkinElmer), with an average incubation time of 5 min.
% is scaled to controls: 0 for no effect and ±100 for the full control effect; potency is read from the fitted curve at half-maximal effect.

Chain of Luciferin 4-monooxygenase (Photinus pyralis) (P08659 whole entry, looked up): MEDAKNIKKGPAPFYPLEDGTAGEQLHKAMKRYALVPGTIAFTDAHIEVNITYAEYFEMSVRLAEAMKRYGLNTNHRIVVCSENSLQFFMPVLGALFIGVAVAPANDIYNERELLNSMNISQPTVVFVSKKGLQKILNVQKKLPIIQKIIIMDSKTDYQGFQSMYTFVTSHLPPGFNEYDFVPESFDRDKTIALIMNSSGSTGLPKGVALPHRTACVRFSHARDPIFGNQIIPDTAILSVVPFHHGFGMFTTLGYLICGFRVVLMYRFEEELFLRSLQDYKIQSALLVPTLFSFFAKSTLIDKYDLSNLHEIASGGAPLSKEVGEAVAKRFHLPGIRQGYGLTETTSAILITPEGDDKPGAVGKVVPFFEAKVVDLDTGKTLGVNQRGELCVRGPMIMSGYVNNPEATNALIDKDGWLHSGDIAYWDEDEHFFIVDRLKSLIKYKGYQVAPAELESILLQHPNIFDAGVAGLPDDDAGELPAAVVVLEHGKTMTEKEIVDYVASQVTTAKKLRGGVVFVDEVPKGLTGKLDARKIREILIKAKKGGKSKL

With `COc1cc2ncn(-c3cc(OCc4ccccc4S(C)(=O)=O)c(C#N)s3)c2cc1OC` as the molecule, how does the “activity change, negative = inhibition” value read?
The value was 5.28% (inactive).

With `NC(=O)c1sc(-n2cnc3ccccc32)cc1OCc1ccccc1Br` as the molecule, how does the “activity change, negative = inhibition” value read?
Its value is -3.22% (inactive).

For `CCS(=O)(=O)c1ccc(OC)c(Nc2ncc(-c3cccc(-c4ccccc4F)c3)o2)c1`, which “activity change, negative = inhibition” value is on record?
Its value is -18.1% (inactive).

For `CC(=O)Nc1cccc(C#Cc2cncnc2Nc2ccc(OCc3cccc(F)c3)c(Cl)c2)n1`, which “activity change, negative = inhibition” value is on record?
Its value is -10.5% (inactive).

`Fc1ccc(Nc2nccc(-c3c(-c4ccc(C(F)(F)F)cc4)nn4ncccc34)n2)cc1F` was tested. Which “activity change, negative = inhibition” value did it give?
The value was -1.73% (inactive).

For `CN(C)CCOc1ccc(-c2cc(-c3ccc4c(c3)CCC4=NO)c(-c3ccncc3)o2)cc1`, which “activity change, negative = inhibition” value is on record?
Its value is -6.34% (inactive).

For `O=C(OC1CNC(C#Cc2cc3ncnc(Nc4ccc(Cc5ccccc5)cc4)c3s2)C1)N1CCOCC1` (stereo not given), which “activity change, negative = inhibition” value is on record?
Its value is 3.82% (inactive).

With `CC1=C(C(=O)Nc2ccc3[nH]ncc3c2)C(c2ccc(F)cc2)NC(=O)N1` (stereo not given) as the molecule, how does the “activity change, negative = inhibition” value read?
The value was -2.1% (inactive).

How did the “activity change, negative = inhibition” value turn out when `Cc1cc(Cl)cc2c(N=Nc3ccc(S(N)(=O)=O)cc3)c(O)[nH]c12` was run?
Its value is 2.74% (inactive).

With `CCn1cc(-c2ccnc3[nH]ccc23)c(-c2cccc(NC(=O)Nc3ccc(OCc4ccccc4)cc3)c2)n1` as the molecule, how does the “activity change, negative = inhibition” value read?
Its value is 17.6% (inactive).

Which “activity change, negative = inhibition” value does the source give for `NC(=O)c1ccc(-c2nc(-c3ccc4c(c3)OCO4)c(-c3ccccn3)[nH]2)cc1` here?
The value was -16.4% (inactive).

With `COc1cccc(-c2c[nH]c3c(NN=Cc4ccncc4)ncnc23)c1` as the molecule, how does the Potency read?
The Potency was 5.8 µM (active).

Which “activity change, negative = inhibition” value does the source give for `N#Cc1ccc(Oc2nccc(-c3c(-c4ccc(F)cc4)ncn3C3CCNCC3)n2)cc1` here?
Its value is 3.97% (inactive).

How did the “activity change, negative = inhibition” value turn out when `O=C(O)c1ccc(Oc2nccc(-c3c(-c4ccc(F)cc4)ncn3C3CCNCC3)n2)cc1` was run?
Its value is 12.2% (inactive).

Which Potency does the source give for `Cc1ccc(Nc2ccnc(Nc3cccc(C(N)=O)c3)n2)cc1O` here?
Its Potency is 1.46 µM (active).

How did the “activity change, negative = inhibition” value turn out when `NS(=O)(=O)c1ccc(N=Nc2c(O)[nH]c3ccc(C(=O)NCc4ccncc4)cc23)cc1` was run?
Its value is 10.1% (inactive).

`Cc1cc(O)cc(C)c1C=Cc1cncc(C(=O)N(C)C)c1` was tested. Which “activity change, negative = inhibition” value did it give?
Its value is 9.42% (inactive).

`CS(=O)(=O)CCNCc1ccc(-c2ccc3ncnc(Nc4ccc(OCc5cccc(F)c5)c(C(F)(F)F)c4)c3c2)o1` was tested. Which “activity change, negative = inhibition” value did it give?
Its value is -13% (inactive).

For `Nc1nccc(-c2c(-c3ccc(F)cc3)nn3cc(C(F)(F)F)ccc23)n1`, which “activity change, negative = inhibition” value is on record?
Its value is -2.4% (inactive).

With `CCN1CCC(CC(=O)Nc2n[nH]c3nc(-c4cccs4)c(Br)cc23)CC1` as the molecule, how does the “activity change, negative = inhibition” value read?
Its value is 3% (inactive).

With `NS(=O)(=O)c1ccc(N=Nc2c(O)[nH]c3cccc(CCc4ccncc4)c23)cc1` as the molecule, how does the “activity change, negative = inhibition” value read?
The value was 7.91% (inactive).

`NS(=O)(=O)c1ccc(N=Nc2c(O)[nH]c3ccc(-c4cnco4)cc23)cc1` was tested. Which “activity change, negative = inhibition” value did it give?
The value was 1.94% (inactive).

How did the “activity change, negative = inhibition” value turn out when `CCCN1CCC(c2ccc(Nc3nc(Nc4cc(F)ccc4C(N)=O)c4cc[nH]c4n3)c(OC)c2)CC1` was run?
Its value is 27.5% (inactive).

`Clc1ccc(CNc2nccc(-c3cnn4ncccc34)n2)cc1` was tested. Which “activity change, negative = inhibition” value did it give?
The value was 2.79% (inactive).

For `COc1cc(N2CCN(C(C)C)CC2)ccc1Nc1nc(Nc2cccc3ncccc23)c2cc[nH]c2n1`, which “activity change, negative = inhibition” value is on record?
Its value is 39.4% (inactive).

Which “activity change, negative = inhibition” value does the source give for `CN1CCC(C(=O)Nc2n[nH]c3nnc(-c4ccccc4)cc23)CC1` here?
The value was 4.91% (inactive).

How did the “activity change, negative = inhibition” value turn out when `COc1cc(N2CCN(C(C)C)CC2)ccc1Nc1nc(Nc2cccc(F)c2C(=O)O)c2cc[nH]c2n1` was run?
The value was 0.459% (inactive).

How did the “activity change, negative = inhibition” value turn out when `CN(C)CCCn1c(-c2nonc2N)nc2cnccc21` was run?
The value was 10.5% (inactive).

For `COc1cc2c(cc1Nc1nc(Nc3ccsc3C(N)=O)c3cc[nH]c3n1)N(C(=O)CN(C)C)CCC2(C)C`, which “activity change, negative = inhibition” value is on record?
Its value is 9.8% (inactive).

`CS(=O)(=O)c1ccc(Oc2nccc(-c3c(-c4ccc(F)cc4)ncn3C3CCNCC3)n2)cc1` was tested. Which “activity change, negative = inhibition” value did it give?
Its value is 7.12% (inactive).

How did the “activity change, negative = inhibition” value turn out when `ON=C1CCc2cc(-c3nc(C4CCNCC4)[nH]c3-c3ccncc3)ccc21` was run?
Its value is -26% (inactive).

How did the “activity change, negative = inhibition” value turn out when `NS(=O)(=O)c1ccc(Nc2cc(-c3ccc(O)c(F)c3)[nH]n2)cc1` was run?
The value was -17.6% (inactive).

For `NC(=O)c1ccc2c(-c3ccnc(NCCCO)n3)c(-c3ccc(F)cc3)nn2c1`, which “activity change, negative = inhibition” value is on record?
Its value is -9.6% (inactive).

`COC(=O)Nc1nc2ccc(S(=O)(=O)c3ccc(NC(=O)Nc4cc(C(F)(F)F)ccc4F)cc3)cc2[nH]1` was tested. Which “activity change, negative = inhibition” value did it give?
Its value is 5.29% (inactive).

Which Potency does the source give for `O=C(Nc1n[nH]c2cc(-c3ccccc3)ccc12)C1CC1` here?
Its Potency is 18.3 µM (active).

For `CCn1c(-c2nonc2N)nc2cnc(Oc3cccc(NC(=O)c4ccc(N(C)C)cc4)c3)cc21`, which Potency is on record?
Its Potency is 1.03 µM (active).

Which “activity change, negative = inhibition” value does the source give for `CN(C)c1cc2c(Nc3ccc4c(cnn4Cc4ccccc4)c3)ncnc2cn1` here?
The value was -7.49% (inactive).

For `Fc1ccc(-c2ncn(C3CCNCC3)c2-c2ccnc(Oc3ccc(F)c(F)c3)n2)cc1`, which “activity change, negative = inhibition” value is on record?
Its value is 3% (inactive).

For `CCS(=O)(=O)c1ccc(OC)c(Nc2ncc(-c3cccc(OC)c3)o2)c1`, which “activity change, negative = inhibition” value is on record?
The value was -4.23% (inactive).

With `N#Cc1cccc(Nc2nccc(-c3cnn4ncccc34)n2)c1` as the molecule, how does the “activity change, negative = inhibition” value read?
The value was 6.81% (inactive).
